# According to PubChem BioAssay (NCI):
# This is part of a sample that, as a whole, favours compounds with a hit. Of some 79,000 tested, about 15% had one in any assay. Unmarked numbers belong to inactive results. The source made the active and inactive calls. Rule as the data show it: active = growth inhibition above about 70%; inactive = the rest.
# Assay: NCI Yeast Anticancer Drug Screen. Data for the rad14 strain (AID 159);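 also: 0% = growth of vehicle-treated control cultures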
# Details: S. cerevisiae rad14 strain growth inhibition; at 1.2 µM; hits give high values
# In short: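 Growth inhibition vs vehicle controls; genetically altered yeast strain (DNA damage repair defect) treated with test compounds.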
row,Structure (SMILES),growth inhibition
1,O=CC=C(c1ccccc1)c1ccccc1,7%
2,FC(F)(F)c1nc2nc(Cl)c(Cl)nc2n1CCCN1CCOCC1,6%
3,BrCC[P+](c1ccccc1)(c1ccccc1)c1ccccc1,-32%
4,N#CSc1ccc(S(N)(=O)=O)cc1,-36%
5,O=[N+]([O-])c1ccc2nc3ccccc3cc2c1,0%
6,O=C(NC(Nc1ccc(F)c(Cl)c1)(C(F)(F)F)C(F)(F)F)C(C(F)(F)F)C(F)(F)F,9%
7,O=C(/C=C\c1ccc(Cl)cc1Cl)c1cccs1,-2%
8,O=C(NCCCCNCCCNC(=O)c1cc(-c2ccccc2)nc2ccccc12)c1cc(-c2ccccc2)nc2ccccc12,0%
9,NC(=NCc1ccccc1)N/N=C\c1ccnc2ccccc12,0%
10,CCCCN(CCCC)CCSc1ccc(Cl)cc1,3%
11,COc1cc(C2C3=C(COC3=O)Oc3cc4c(cc32)OCO4)ccc1O (centres undefined),1%
12,C#CCCCc1ccccc1,-36%
13,CCc1ccc(NS(=O)(=O)c2ccccc2)c([N+](=O)[O-])c1,2%
14,COc1ccc(C2c3cc4c(cc3OC(C)(O)C2C)OCO4)c(OC)c1 (centres undefined),-3%
15,COC(=O)c1ccc(CCC2=CC(=O)C(Br)=CC2=O)cc1,-6%
16,NNC(=O)CCc1ccc2ccc3ccccc3c2c1,-4%
17,Cn1c2ccccc2c(=O)c2cc(NC(=O)CCCCC(=O)Nc3ccc4c(c3)c(=O)c3ccccc3n4C)ccc21,-1%
18,CC(CC(C)(C)[N+](C)(C)C)[N+](C)(C)C (centres undefined),2%
19,CC1CCN(CCC(=O)c2ccc(Cl)cc2)CC1,19%
20,CCCCCCCCCCCCCCC(C(=O)[O-])[n+]1ccccc1 (centres undefined),-2%

row,Structure (SMILES),growth inhibition
1,CNC1C(OC2C(OC3C(O)C(O)C(N=C(N)N)C(O)C3N=C(N)N)OC(C)C2(O)CO)OC(CO)C(O)C1O (centres undefined),-2%
2,O=C(O)c1ccccc1-c1ccccc1C(=O)Nc1ccc2c(c1)Cc1ccccc1-2,7%
3,O=[N+]([O-])c1cccc2nc3ccccc3c(NCCCN3CCOCC3)c12,98% (active)
4,C=CC(C)(O)CCC1C(=C)C(O)CC2C(C)(C)CCCC12C (centres undefined),-7%
5,CN1c2ccc(Cl)cc2C(=O)NC1c1ccc([N+](=O)[O-])s1 (centres undefined),-8%
6,[O-][n+]1c2ccc(O)cc2nc2ccc(Br)cc21,2%
7,O=C1c2ccccc2-c2nc3ccccc3nc21,-43%
8,CCCCN1C(=O)N(c2ccc(OCC)cc2)C2N(CCCC)C1C(C)(C)C2(C)C (centres undefined),-1%
9,CO[C@H]1C[C@](C)(O)Cc2cc3c(c(O)c21)C(=O)c1c(O)cc2c(c1C3=O)O[C@@H]1O[C@@]2(C)[C@H](O)[C@@H](N(C)C)[C@@H]1O,-32%
10,COc1cc2c(cc1[N+](=O)[O-])C(=O)C(Br)(Br)CCC2,33%
11,O=C1OC(CCl)CN1/N=C/c1ccc([N+](=O)[O-])o1 (centres undefined),-7%
12,CN(C)CCOc1ccc2c(c1)C/C(=C/c1ncc([N+](=O)[O-])n1C)C2=O,33%
13,CCCCCCCCCCCCCCCCCCN(C)CC(COP(=O)([O-])OCC[N+](C)(C)C)OC (centres undefined),2%
14,CC(C)c1ccccc1NC(=O)/C(Cl)=C(\Cl)C(=O)O,2%
15,O=[N+]([O-])C(=C(Sc1ccccc1)Sc1ccccc1)C(Cl)=C(Cl)Cl,4%
16,C(=C\c1ccccc1)/COc1ccccc1C(N1CCOCC1)n1nc2ccccc2n1 (centres undefined),-4%
17,O=C1C(Nc2ccccc2)=C(Oc2ccccc2)C(=O)c2ccccc21,13%
18,CCN(CC)CCN1C(=O)c2cccc3cc(OC)cc(c23)C1=O,-10%
19,CN(C)Cc1cc(N=Nc2ccc(Cl)cc2)cc(CN(C)C)c1O,12%
